Binding signal data for 12 molecules are collected here from PMC12136788.

Substitutions are numbered along the chain they refer to. In all, about 5,800 sequences were measured (“enrichment r”: median about 0.54, highest 2% from about 16 on). Many of the other results were omitted from the sample, so the highest values are more common in it than they were.

B1: chr22:41636480:41636706:+|CDS|ENSG00000196419|unk|FALSE|unique (ssRNA)
RNA: GGGAGUUCUACAGUCCGACGAUCAUGGGCCACGGAUCUGACUACUCACUCAGUGAAGUGCUGUGGGUCUGUGCCAACCUCUUUAGUGAUGUCCAAUUCAAGAUGAGUCAUAAGAGGAUCAUGCUGUUCACCAAUGAAGACAACCAACAGAGGAUUGAGCAUCA
B2: chr1:223774945:223775046:+|3pUTR|ENSG00000162909|msi1|total|mutant (ssRNA)
RNA: GGGAGUUCUACAGUCCGACGAUCAAAUACACUUUGUAUCUGGACCUCAAAAUUAUGGGAACAUUUACUUAAACGGAUGAUCACCGCUGAAAAUAAUGAUACUGUCAAUUUGAGACCGCAGAAGUUUCACACAUCAAAGUAAAACAACAGAGGAUUGAGCAUCA
B3: chr2:108783740:108783841:+|CDS_3pUTR|ENSG00000153201|msi1_unk|FALSE|overlapping (ssRNA)
RNA: GGGAGUUCUACAGUCCGACGAUCCAAUAAUUCUCAAUUUGUUAUAACACUGAAGAAAGCAGAACAUUUGGACUUUAAGCAUGUAGUAUUUGGGUUUGUUAAGGAUGGCAUGGAUACUGUGAAAAAGAUUGAAUCAUUUGGUUCCAACAGAGGAUUGAGCAUCA
B4: chr16:61647241:61654101:-|three_prime_utr|ENSG00000150394|control|control|control (ssRNA)
RNA: GGGAGUUCUACAGUCCGACGAUCAAAGAAACUUGACAGUGGAUUAUAAAUAAAUCACUGGAACUGAGCAUUCUGUAAUAUUCUAGGGUCACUCCCCUUAGAUACAACCAAUGUGGCUAUUUGUUUUAGAGGCAAGUUUAGCACCAACAGAGGAUUGAGCAUCA
B5: chr1:62864655:62864756:+|3pUTR|ENSG00000125703|unk|FALSE|unique (ssRNA)
RNA: GGGAGUUCUACAGUCCGACGAUCUUUGUUAACUGUGAUAUGCAUACACUUAUAUAAGCAGAAUUAUGAGUUAAAGUAAUACUUAGCAAUAUGAUUUUAUAAUGGCUCCUCAUUAUGCUUGCUGUUGAACCUUUUAUGAGGAGUCAACAGAGGAUUGAGCAUCA
B6: chr3:97755980:97756081:+|3pUTR|ENSG00000080224|unk|FALSE|unique (ssRNA)
RNA: GGGAGUUCUACAGUCCGACGAUCUAAUUAAAAAUCUCUUUCCUACCUUUAGUAAUUUGUAGGAUGAACUGUAUGCAUUUAGAUAGAAAUUGCUUUUGUUAAAUUUACAUUUAAACACAUCUUCAUUCACUUAGAGAAGCCAUACAACAGAGGAUUGAGCAUCA
B7: chr8:42175503:42175666:-|3pUTR|ENSG00000104368|msi1|FALSE|unique (ssRNA)
RNA: GGGAGUUCUACAGUCCGACGAUCAUGAAAGCAUGUCUCAAUAGUAAAAGAUAACAAGAUCUUUCAGGAAAGACGGAUUGCAUUAGAAAUAGACAGUAUAUUUAUAGUCACAAGAGCCCAGCAGGGCCUCAAAGUUGGGGCAGGCAACAGAGGAUUGAGCAUCA
B8: ENSG00000070961:be:win_6051|3pUTR|ENSG00000070961|bound_else_gene|NA|bound_elsewhere_windowed (ssRNA)
RNA: GGGAGUUCUACAGUCCGACGAUCCAGAAAUUUCCAGAGCAUUAUGUAGGUAGAAAAAAAUGCAAGCAAGCUGUUAAAGAUCUUGGAUCCCAUUAUAUAGUAUGUAUAGCUGAAAUCUGUAAUUCAAUCACUUUUUCUCUUUUACAACAGAGGAUUGAGCAUCA
B9: chr3:62294137:62294238:+|3pUTR|ENSG00000144724|msi1|FALSE|unique (ssRNA)
RNA: GGGAGUUCUACAGUCCGACGAUCUGAGACCCUUUAGUUAUUCUCCAUUAAUGCUUCUUAGUUUGUAAUACCAUACCUCACAGUAGGUAGAAGAAUGAAAACUUCUGCAGGUGUGUAAUUUUGAAACUAGUCCUCUAAAAAUUCCAACAGAGGAUUGAGCAUCA
B10: chr3:97755980:97756081:+|3pUTR|ENSG00000080224|unk|total|mutant (ssRNA)
RNA: B6 RNA with U49C, A50C, U59C, A60C, U79C, A80C, U83C, A84C, U131C, A132C
B11: ENSG00000070961:be:win_6001|3pUTR|ENSG00000070961|bound_else_gene|NA|bound_elsewhere_windowed (ssRNA)
RNA: GGGAGUUCUACAGUCCGACGAUCCAAGACAUGCUUAGUGUGUAUUUCUCUCUUUGAGACACUGUAAUUUCUACCAGAAAUUUCCAGAGCAUUAUGUAGGUAGAAAAAAAUGCAAGCAAGCUGUUAAAGAUCUUGGAUCCCAUUCAACAGAGGAUUGAGCAUCA
B12: chr8:74853834:74853946:+|3pUTR|ENSG00000137558|unk|FALSE|unique (ssRNA)
RNA: GGGAGUUCUACAGUCCGACGAUCAAGUGCUUUUUUUUUUCUGAAUUAAUUAGGUAUUGGUAAAAUAUAUUUUUAAAUUUAGUUAGCUUUAUAAACACAAUUAGAAUUACAAUUAAUUAACAGAGGUAUAAUUGUCUCACUUUCCAACAGAGGAUUGAGCAUCA

The target of the test is MSI1 full-length (mouse, UniProt Q61474 1-362). Briefly: nsRBNS (natural sequence RNA bind-n-seq); RBNS binding buffer (assumed for nsRBNS): 25 mM Tris pH 7.5, 150 mM KCl, 3 mM MgCl2, 0.01% Triton X-100, 500 ug/ml BSA, 20 U/ml SUPERase-In, 4 C; UNK is unkempt and MSI1 is Musashi-1; names of the RNAs are library labels; protein concentration not given here; high values mean tight binding.
Sequence of MSI1 full-length (Q61474 whole entry): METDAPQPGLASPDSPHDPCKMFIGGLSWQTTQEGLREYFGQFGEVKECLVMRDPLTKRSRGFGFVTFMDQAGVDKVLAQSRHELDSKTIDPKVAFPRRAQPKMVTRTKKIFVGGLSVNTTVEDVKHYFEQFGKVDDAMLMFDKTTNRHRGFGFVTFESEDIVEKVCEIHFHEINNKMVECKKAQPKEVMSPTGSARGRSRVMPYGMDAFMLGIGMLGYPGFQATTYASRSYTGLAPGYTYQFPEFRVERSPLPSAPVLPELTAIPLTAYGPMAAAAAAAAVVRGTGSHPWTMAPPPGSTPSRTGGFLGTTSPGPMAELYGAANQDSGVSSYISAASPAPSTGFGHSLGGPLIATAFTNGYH
B1 gave a binding signal of 0.384 enrichment R.
Consider B2, for which the binding signal amounted to 0.211 enrichment R.
Regarding B3, the binding signal amounted to 0.864 enrichment R.
In turn, B4 registered a binding signal of 1.27 enrichment R.
B5: the binding signal worked out at 0.957 enrichment R.
For B6, the binding signal was determined as 19.4 enrichment R.
With B7 the figure was 41.9 enrichment R; with B8, 37.4 enrichment R; with B9, 8.1 enrichment R.
Regarding B10, the binding signal is 1.21 enrichment R.
B11 yielded a binding signal of 0.464 enrichment R.
B12 gave a binding signal of 47.1 enrichment R.
